Data on 57 sequences can be found in publication PMC10726135, “HNF4α isoforms regulate the circadian balance between carbohydrate and lipid metabolism in the liver”.

In all, about 18,000 sequences were measured (“log2 normalized intensity”: median about 0.36, highest 2% from about 7.3 on). The sample holds the highest values, similar sequences and a random draw of the others, so the mix is not that of the screen.

In the assay the target is T1, HNF4alpha8 (COS-7 nuclear extract) (Homo sapiens, UniProt P41235-5 1-452).
T1 sequence: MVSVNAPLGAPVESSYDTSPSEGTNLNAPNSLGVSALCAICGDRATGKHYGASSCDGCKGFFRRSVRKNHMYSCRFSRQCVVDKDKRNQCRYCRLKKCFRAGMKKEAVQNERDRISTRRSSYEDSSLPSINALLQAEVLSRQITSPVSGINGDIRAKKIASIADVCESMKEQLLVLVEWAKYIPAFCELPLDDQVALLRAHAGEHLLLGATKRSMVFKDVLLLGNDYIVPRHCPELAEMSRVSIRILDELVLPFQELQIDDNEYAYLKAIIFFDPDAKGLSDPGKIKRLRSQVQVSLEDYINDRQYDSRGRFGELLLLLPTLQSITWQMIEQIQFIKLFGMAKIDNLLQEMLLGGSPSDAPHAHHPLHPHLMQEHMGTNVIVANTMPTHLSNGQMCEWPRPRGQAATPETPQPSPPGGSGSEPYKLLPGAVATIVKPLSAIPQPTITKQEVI
As to the kind of experiment: protein-binding microarray; COS-7 nuclear extract on double-stranded Agilent 4x180k PBM; binding buffer, salt, pH and temperature not given in the material; high values mean tight binding. The conditions noted are these: chain copies: 2; label: 3' end of strand 1 on the slide; dsDNA, one strand shown. In short, it runs like this:
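Nuclear extracts came from COS-7 cells transiently transfected by CaPO4 with a human HNF4α isoform expression vector. They were applied to a custom Agilent SurePrint G3 4x180k array of ~60-nt oligonucleotides, made double-stranded, with ~44,000 test sequences spotted in quadruplicate. Bound HNF4α was imaged at 2-µm resolution on an Agilent G2565CA scanner. Binding signal was taken as background-corrected, normalized gProcessedSignal from Agilent software.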
In the case of “GTGTGTGGCCTGCACAGTTGCACAATGTCAGCCTAGGGAGATTAGAGTATCGGTCGA”, the binding signal is 0.815 log2 normalized intensity.
Take “GAAACTTATTGTGAACTGGAGCAAAGGTCAGCCTAGGGAGATTAGAGTATCGGTCGA”: the binding signal worked out at 5.97 log2 normalized intensity.
The figure for “GGAGACCACTGGTGTAAGCTCTGGAGTCCAGCCTAGGGAGATTAGAGTATCGGTCGA” is 1.64 log2 normalized intensity; for “GAAACCCTAAACCTGCAAACCTTTGACCTTGCCTAGGGAGATTAGAGTATCGGTCGA” it is 5.96 log2 normalized intensity.
As for “ATCTAAGCTGGACTTTGAACTTCATGTGTGGCCTAGGGAGATTAGAGTATCGGTCGA”, the binding signal worked out at 8.61 log2 normalized intensity.
For the sequence “TTGTCCTTAGACAGTAACCCTTGAGCTCTGGCCTAGGGAGATTAGAGTATCGGTCGA”, the binding signal came to 3.73 log2 normalized intensity.
With “TCACCTACTGACCTTTCTCCCTTTTCACAGGCCTAGGGAGATTAGAGTATCGGTCGA”, the binding signal was 3.5 log2 normalized intensity.
As to “TGATAGCCATCTGGTGGACTTTGCTCTGCTGCCTAGGGAGATTAGAGTATCGGTCGA”, the binding signal came to 8.15 log2 normalized intensity.
For the sequence “CTCTGGCCAGAGAGATGTCAGCCCAAGATAGCCTAGGGAGATTAGAGTATCGGTCGA”, the binding signal was 3.25 log2 normalized intensity.
With “AGATGGGGTGAACTTTGGACCACATATAGAGCCTAGGGAGATTAGAGTATCGGTCGA”, the binding signal is 7.98 log2 normalized intensity.
For “TTACATGCCTTATCTGGTTCAAAGGTCATTGCCTAGGGAGATTAGAGTATCGGTCGA”, the binding signal is 8.2 log2 normalized intensity.
Then “CACATACACCTGCGTGTACTAAGGTCTTAAGCCTAGGGAGATTAGAGTATCGGTCGA”, with 1.24 log2 normalized intensity; and “ATGGAGCTGGAGGGCAAAGGTCAGAGGCTGGCCTAGGGAGATTAGAGTATCGGTCGA”, with 6.88 log2 normalized intensity.
The figure for “ACTTTGACCTTGTTTTCAATGACTACCTGTGCCTAGGGAGATTAGAGTATCGGTCGA” is 2.13 log2 normalized intensity; for “GCCCTTTGCCCTTTGCCCAACCCTCTCCCAGCCTAGGGAGATTAGAGTATCGGTCGA” it is 6.2 log2 normalized intensity; for “GTTAAGTGAGTGGACTTTGGTCCTGGTCAGGCCTAGGGAGATTAGAGTATCGGTCGA” it is 7.53 log2 normalized intensity.
For the sequence “CCACCTGGAATGTGCTCCCGACTGCTCCACGCCTAGGGAGATTAGAGTATCGGTCGA”, the binding signal was 0.00529 log2 normalized intensity.
As to “TTTGGCCCCCAGAGCCCCGTGTCTCCCTACGCCTAGGGAGATTAGAGTATCGGTCGA”, the binding signal stood at 4.89 log2 normalized intensity.
With “TCTTATGTCCCTCCTGACCTTTGGACTTGAGCCTAGGGAGATTAGAGTATCGGTCGA”, the binding signal was determined as 10.6 log2 normalized intensity.
The figure for “AACAAAGGTCGGTGGTATGTGTGTGCTTTAGCCTAGGGAGATTAGAGTATCGGTCGA” is 2.2 log2 normalized intensity; for “CCTTGACCCTTCCTCCCATTTGCTGCTCTAGCCTAGGGAGATTAGAGTATCGGTCGA” it is 1.81 log2 normalized intensity; for “ACAACCAGGGAGATGTGAGCGACCTTTGCAGCCTAGGGAGATTAGAGTATCGGTCGA” it is 4.55 log2 normalized intensity.
Then “GCCAAGGGCAGTGTTTGCCCAGCTTGAATCGCCTAGGGAGATTAGAGTATCGGTCGA”, with -0.771 log2 normalized intensity; and “CCTTTTTTGAAGGTTAAAGTCCATTTTTGAGCCTAGGGAGATTAGAGTATCGGTCGA”, with 7.52 log2 normalized intensity; and “CAAAATATCTCACTCCCACACTGGTAACCTGCCTAGGGAGATTAGAGTATCGGTCGA”, with 0.32 log2 normalized intensity.
In the case of “TGGTATGCTAGAGTACTTGGACTTTAACCTGCCTAGGGAGATTAGAGTATCGGTCGA”, the binding signal amounted to 9.56 log2 normalized intensity.
With “CTGGCTTTCATTCCACTGACTTGCAACCTTGCCTAGGGAGATTAGAGTATCGGTCGA”, the binding signal is 1.09 log2 normalized intensity.
Take “AAACAATGACCTCTGCACCCTTCCCTGAGTGCCTAGGGAGATTAGAGTATCGGTCGA”: the binding signal amounted to 4.47 log2 normalized intensity.
Then “TTCAAAGGACAGACTTTGGACCTGGCCCTCGCCTAGGGAGATTAGAGTATCGGTCGA”, with 6.56 log2 normalized intensity; and “TGGAATCCAAAGTATTTTCTGTCTAGGTGCGCCTAGGGAGATTAGAGTATCGGTCGA”, with 0.637 log2 normalized intensity; and “TATGTGCTGACTGACTCCTGTTACTTCCACGCCTAGGGAGATTAGAGTATCGGTCGA”, with 0.0957 log2 normalized intensity.
In the case of “TAACTTACAGTGCACTTTGACCGCTCATTTGCCTAGGGAGATTAGAGTATCGGTCGA”, the binding signal stood at 6.77 log2 normalized intensity.
As to “GGCGGCTAGTGTACAGGTGACCTTTGGAATGCCTAGGGAGATTAGAGTATCGGTCGA”, the binding signal is 9.41 log2 normalized intensity.
The figure for “AAAGATGTTTAAATAGTGATAATGGATGGCGCCTAGGGAGATTAGAGTATCGGTCGA” is 0.702 log2 normalized intensity; for “ACAGCACTGACCTTTGAGAGTCAACACTGAGCCTAGGGAGATTAGAGTATCGGTCGA” it is 3.53 log2 normalized intensity; for “CATACCAGGTGTAAAGTCTGGCATACAGGGGCCTAGGGAGATTAGAGTATCGGTCGA” it is 0.00259 log2 normalized intensity.
Consider “CTTGAGTCCAGGAGTGCAAAGCTGCTATGAGCCTAGGGAGATTAGAGTATCGGTCGA”, for which the binding signal is -0.723 log2 normalized intensity.
On to “CAGAGGCTTCCTCTTTGGTGCAAAGGTCAGGCCTAGGGAGATTAGAGTATCGGTCGA”, for which the binding signal is 7.47 log2 normalized intensity.
In the case of “GGTTAAAATTTATCTATTGGGTACAATGTTGCCTAGGGAGATTAGAGTATCGGTCGA”, the binding signal was 2.37 log2 normalized intensity.
Then “AGTGGACTTTGACCTTGTTTTCAATGACTAGCCTAGGGAGATTAGAGTATCGGTCGA”, with 7.8 log2 normalized intensity.
Turning to “GGGCCATGACCTTTACCCCCATTTGGTAATGCCTAGGGAGATTAGAGTATCGGTCGA”, the binding signal was found to be 7.13 log2 normalized intensity.
Take “AGGGGTTACTAGTGAGTTGGACTTTGGACCGCCTAGGGAGATTAGAGTATCGGTCGA”: the binding signal came out at 11.6 log2 normalized intensity.
On to “TGCTCATAGCTACGGGTGACCTTGAGCACTGCCTAGGGAGATTAGAGTATCGGTCGA”, for which the binding signal was 3.93 log2 normalized intensity.
Then “CACATGCTATTATTTTCCATCAGTGGACTTGCCTAGGGAGATTAGAGTATCGGTCGA”, with 3.95 log2 normalized intensity; and “AAAGCTGGCTGGCGGCTAGTGTACAGGTGAGCCTAGGGAGATTAGAGTATCGGTCGA”, with 0.565 log2 normalized intensity; and “TGGCTGGGCCCTGACCTCAAGTGACCTTTGGCCTAGGGAGATTAGAGTATCGGTCGA”, with 7.77 log2 normalized intensity.
Consider “CTTAGCAGTGGGAGACAGGCATTAACCCTTGCCTAGGGAGATTAGAGTATCGGTCGA”, for which the binding signal was found to be 1.74 log2 normalized intensity.
The figure for “TGATCCAGGGCAAAGGTCATAATTTGATCCGCCTAGGGAGATTAGAGTATCGGTCGA” is 6.94 log2 normalized intensity.
Take “ATTGGGTCCACACATTCCTAGACCTTTGACGCCTAGGGAGATTAGAGTATCGGTCGA”: the binding signal is 3.87 log2 normalized intensity.
As to “TCCTTCTTGCTTAGGATAGGGTCAGTCTTTGCCTAGGGAGATTAGAGTATCGGTCGA”, the binding signal came to 2.48 log2 normalized intensity.
In the case of “TGACTTTCTTCCTATGGGATCAAAGTGCGAGCCTAGGGAGATTAGAGTATCGGTCGA”, the binding signal amounted to 5.69 log2 normalized intensity.
Regarding “TAACGGTGAGGGAGGAGACTTTGACCTCTGGCCTAGGGAGATTAGAGTATCGGTCGA”, the binding signal came out at 7.45 log2 normalized intensity.
As for “ATAGTTCAGCCATCAGGTAACATATTGTCCGCCTAGGGAGATTAGAGTATCGGTCGA”, the binding signal is 1.18 log2 normalized intensity.
Regarding “TTATCAGGACTTTGTGATTACATTGAGTCCGCCTAGGGAGATTAGAGTATCGGTCGA”, the binding signal was 1.97 log2 normalized intensity.
As to “TAGCTTTAGCCGGACTTTGTCCTTTGATTTGCCTAGGGAGATTAGAGTATCGGTCGA”, the binding signal stood at 7.5 log2 normalized intensity.
Turning to “AACTATGCAGTGTCCATGGTGACCATGTGAGCCTAGGGAGATTAGAGTATCGGTCGA”, the binding signal was found to be 1.71 log2 normalized intensity.
Take “AGTCTCAAAGGTCAGATGACAGAATTGGTCGCCTAGGGAGATTAGAGTATCGGTCGA”: the binding signal worked out at 4.15 log2 normalized intensity.
